The subject of assay [1] is Wnt5a (protein binding on small-molecule microarray). Put plainly: Wnt5a binders on small-molecule microarray, primary screen, biophysical, 635/667 nm fluorescence (AID 1142).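 Further: fluorescence read at 667 nm with signal to noise per printed feature.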 To be noted: 635 nm fluorescence, higher = more signal.
Assay [2] can be described thus: cell viability in Huh7 cells, primary screen, cytotoxicity control for HCV replication inhibitor project, CellTiter-Glo luminescence, basal, 48 h (AID 1143).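 Further: Huh7 hepatoma cells carrying a hepatitis C replication reporter with no stimulus; test concentration not given here.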 To be noted: Huh7 HCV replicon, higher = more signal, called active from +8 up or from −8 down. Background: ATP-based viability assays read luminescence as a measure of living cells.
Assay [3] in a line: P. aeruginosa biofilm formation inhibitors, primary screen, PAO1 strain, BacTiter-Glo luminescence, LB-PBS (AID 1144). To be noted: 12 h, higher = more signal.
Assay [4] can be described thus: CREB reporter modulators without forskolin, primary screen, cell-based, PC12, CRE-LacZ reporter, unstimulated (AID 1145). To be noted: no forskolin, luminescence, 4.5 h, higher = more signal, called active from +8 up or from −8 down.
The nature of assay [5]: CREB reporter modulators under forskolin, primary screen, cell-based, PC12, CRE-LacZ reporter, forskolin-stimulated (AID 1146).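 Further: PC12 cells with 6xCRE LacZ reporter stimulated by forskolin 10 µM; beta-galactosidase reporter signal reflecting CREB driven transcription.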 To be noted: luminescence, 4.5 h, higher = more signal, called active from +8 up or from −8 down.
Assay [6] concerns the target Streptavidin (Streptomyces avidinii) (UniProt P22629). Put plainly: streptavidin binders on small-molecule microarray, primary screen, artefact control for SMM compound annotation, biophysical, 635/667 nm fluorescence (AID 1147).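 Further: signal reflects streptavidin binding to arrayed compounds as a control protein.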 To be noted: streptavidin binding, higher = more signal.
The nature of assay [7]: small-molecule binders of probe aInhba, primary screen, biochemical, small-molecule microarray, 635/667 nm fluorescence (AID 1148).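 Further: score merges 667nm spot fluorescence with signal-to-noise for antibody binding to printed compounds.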 To be noted: higher = more signal.
For assay [8], the target named is Torsin-1A (Homo sapiens) (UniProt O14656). Put plainly: torsin A binders from cell lysate, primary screen, small-molecule microarray, wild-type, 635/667 nm (AID 1149). To be noted: COS7 hTOR1A-WT lysate, 635 nm fluorescence, higher = more signal.
Sequence of Torsin-1A (Homo sapiens) (O14656 whole entry, looked up): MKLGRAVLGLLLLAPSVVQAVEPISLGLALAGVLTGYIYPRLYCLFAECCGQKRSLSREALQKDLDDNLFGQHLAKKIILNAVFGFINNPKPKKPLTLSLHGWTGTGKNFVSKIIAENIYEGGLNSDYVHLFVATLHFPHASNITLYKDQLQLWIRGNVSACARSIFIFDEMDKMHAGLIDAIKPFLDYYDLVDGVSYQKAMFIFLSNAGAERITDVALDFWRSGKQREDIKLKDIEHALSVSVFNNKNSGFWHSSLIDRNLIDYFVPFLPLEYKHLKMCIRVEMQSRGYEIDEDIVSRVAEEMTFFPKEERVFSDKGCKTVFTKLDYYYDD
For assay [9] the target is unchanged. Put plainly: small-molecule binders of mutant TOR1A in lysate, primary screen, cell lysate, small-molecule microarray, COS7 lysate, 635/667 nm fluorescence (AID 1150).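 Further: score pools 667 nm emission and signal to noise measuring lysate protein binding.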 To be noted: COS7 hTOR1A mutant lysate, 635 nm fluorescence, higher = more signal.
Assay [10] has as its system Sonic hedgehog protein (Shh). Put plainly: small-molecule binders of Shh protein, primary screen, biochemical, small-molecule microarray, 635/667 nm fluorescence (AID 1151).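 Further: Shh protein binding to compounds spotted on small-molecule microarray slides; score combines spot fluorescence intensity with signal-to-noise across triplicate slides.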 To be noted: small-molecule microarray binding, 635 nm fluorescence; higher = more signal.
The nature of assay [11]: E. coli DRC41 culture turbidity changes, primary screen, E. coli filamentation inducer project, strain DRC41, OD650, 48 h (AID 1152).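 Further: E. coli MC1000 strain DRC41 lacking acrAB efflux pump and sulA.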 To be noted: E. coli DRC41 (acrAB sulA), higher = more signal, called active from +8 up or from −8 down.
Assay [12] in a line: small-molecule binders of probe aLefty1, primary screen, biochemical, small-molecule microarray, 635/667 nm fluorescence (AID 1153).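 Further: score merges spot fluorescence with signal-to-noise ratio from the scanned slide images.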 To be noted: higher = more signal.
The nature of assay [13]: PSAC antagonists in infected red cells, primary screen, cell-based, P. falciparum Indochina, OD700, 1 h (AID 1154). To be noted: P. falciparum Indochina infected RBC osmotic lysis, higher = more signal, called active from +8 up or from −8 down.
The nature of assay [14]: PSAC antagonists in infected red cells, primary screen, cell-based, P. falciparum Indochina, OD700, 2 h (AID 1155).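 Further: lysis reports solute entry through the parasite surface anion channel PSAC; channel blockers reduce lysis of infected cells.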 To be noted: P. falciparum Indochina infected erythrocytes, osmotic lysis OD700; higher = more signal, called active from +8 up or from −8 down.
The nature of assay [15]: osmotic lysis modulators in infected erythrocytes, primary screen, PSAC antagonist project, cell-based, P. falciparum Indochina, OD700, 3 h (AID 1156). To be noted: higher = more signal, called active from +8 up or from −8 down.
Assay [16] is described as follows: PSAC antagonists in infected red cells, primary screen, cell-based, P. falciparum Indochina, OD700, 18 h (AID 1157). To be noted: P. falciparum Indochina infected erythrocytes, osmotic lysis OD700, 18 h; higher = more signal, called active from +8 up or from −8 down.
Assay [17] can be described thus: modulators of S6 phosphorylation in cells, primary screen, cell-based, A549, cytoblot, luminescence, serum-stimulated (AID 1158).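 Further: serum-stimulated A549 lung adenocarcinoma cells; signal is phosphorylated S6 detected by cytoblot immunostaining with HRP secondary.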 To be noted: A549 phospho-S6 cytoblot, 5 h, higher = more signal.
Assay [18] addresses NADPH oxidase 2 (Homo sapiens) (UniProt P04839). Put plainly: NOX2-dependent H2O2 signal modulators, primary screen, NOX inhibitor project, cell-based, HEK293-NOX2, PMA-stimulated, Amplex Red fluorescence (AID 1159). Further: test concentration not given here. To be noted: 45 min, higher = more signal, called active from +8 up or from −8 down.
The target of assay [19] is NADPH oxidase 4 (Homo sapiens) (UniProt Q9NPH5). Put plainly: NOX4-dependent H2O2 signal modulators, primary screen, NOX inhibitor project, cell-based, HEK293-NOX4, tetracycline-induced, Amplex Red fluorescence (AID 1160). To be noted: 45 min, higher = more signal, called active from +8 up or from −8 down.
Sequence of NADPH oxidase 4 (Homo sapiens) (Q9NPH5 whole entry, looked up): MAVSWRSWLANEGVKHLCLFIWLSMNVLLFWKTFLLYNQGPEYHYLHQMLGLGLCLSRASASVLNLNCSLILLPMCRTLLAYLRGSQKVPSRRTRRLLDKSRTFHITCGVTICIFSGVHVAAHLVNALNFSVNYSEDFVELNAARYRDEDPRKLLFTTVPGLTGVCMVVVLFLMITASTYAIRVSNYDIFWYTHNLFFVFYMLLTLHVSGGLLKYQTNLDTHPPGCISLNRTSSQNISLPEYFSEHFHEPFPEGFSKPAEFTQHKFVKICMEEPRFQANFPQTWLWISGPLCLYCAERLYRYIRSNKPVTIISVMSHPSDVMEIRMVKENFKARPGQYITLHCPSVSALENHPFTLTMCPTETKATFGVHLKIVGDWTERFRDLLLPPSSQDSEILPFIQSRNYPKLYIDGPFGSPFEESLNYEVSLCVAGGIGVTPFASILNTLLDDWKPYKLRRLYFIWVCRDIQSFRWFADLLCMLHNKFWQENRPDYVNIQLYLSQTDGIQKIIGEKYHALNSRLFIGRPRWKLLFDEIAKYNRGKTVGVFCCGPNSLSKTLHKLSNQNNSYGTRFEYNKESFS
Assay [20] addresses NADPH oxidase 5 (Homo sapiens) (UniProt Q96PH1). Put plainly: NOX5-dependent H2O2 signal modulators, primary screen, NOX inhibitor project, cell-based, HEK293-NOX5, Amplex Red fluorescence (AID 1161). To be noted: HEK293-NOX5, ionomycin, 45 min, higher = more signal.

Calls of active or inactive are those of the source. Unless noted, how the calls were made is not given here.

Sequence of NADPH oxidase 2 (Homo sapiens) (P04839 whole entry, looked up): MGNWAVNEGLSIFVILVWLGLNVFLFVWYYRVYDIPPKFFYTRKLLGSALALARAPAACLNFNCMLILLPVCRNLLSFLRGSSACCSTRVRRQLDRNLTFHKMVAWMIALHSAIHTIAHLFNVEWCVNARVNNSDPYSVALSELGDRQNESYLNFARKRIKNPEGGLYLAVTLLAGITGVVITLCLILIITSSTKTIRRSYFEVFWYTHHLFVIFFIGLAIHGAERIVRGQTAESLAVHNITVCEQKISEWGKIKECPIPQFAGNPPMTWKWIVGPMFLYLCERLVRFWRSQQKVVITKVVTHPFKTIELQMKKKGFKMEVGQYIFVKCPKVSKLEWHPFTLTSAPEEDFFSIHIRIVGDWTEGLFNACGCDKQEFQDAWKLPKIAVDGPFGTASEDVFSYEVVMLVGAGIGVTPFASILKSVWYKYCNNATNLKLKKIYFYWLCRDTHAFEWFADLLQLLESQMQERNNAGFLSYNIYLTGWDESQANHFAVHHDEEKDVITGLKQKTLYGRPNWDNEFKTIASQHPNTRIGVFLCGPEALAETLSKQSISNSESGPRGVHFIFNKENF
Sequence of NADPH oxidase 5 (Homo sapiens) (Q96PH1 whole entry, looked up): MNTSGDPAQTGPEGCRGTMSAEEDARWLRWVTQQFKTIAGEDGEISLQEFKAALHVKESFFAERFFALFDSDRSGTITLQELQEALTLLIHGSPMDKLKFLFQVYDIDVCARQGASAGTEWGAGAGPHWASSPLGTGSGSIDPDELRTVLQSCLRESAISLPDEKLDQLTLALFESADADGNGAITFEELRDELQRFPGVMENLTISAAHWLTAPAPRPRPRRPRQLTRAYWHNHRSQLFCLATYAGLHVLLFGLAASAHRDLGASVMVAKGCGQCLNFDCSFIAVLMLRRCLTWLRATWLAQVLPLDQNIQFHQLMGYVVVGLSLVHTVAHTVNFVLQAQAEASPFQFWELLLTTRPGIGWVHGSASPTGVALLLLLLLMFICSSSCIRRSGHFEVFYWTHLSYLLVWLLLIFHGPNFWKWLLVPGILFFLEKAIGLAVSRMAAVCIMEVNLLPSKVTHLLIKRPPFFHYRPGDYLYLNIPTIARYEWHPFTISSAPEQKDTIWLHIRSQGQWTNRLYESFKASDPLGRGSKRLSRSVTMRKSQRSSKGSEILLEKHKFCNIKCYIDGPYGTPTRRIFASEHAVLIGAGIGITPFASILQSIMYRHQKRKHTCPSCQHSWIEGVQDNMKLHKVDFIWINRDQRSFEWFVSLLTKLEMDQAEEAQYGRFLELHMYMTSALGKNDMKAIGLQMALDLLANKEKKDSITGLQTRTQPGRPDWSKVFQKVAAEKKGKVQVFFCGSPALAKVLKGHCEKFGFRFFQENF
Sequence of Streptavidin (Streptomyces avidinii) (P22629 whole entry, looked up): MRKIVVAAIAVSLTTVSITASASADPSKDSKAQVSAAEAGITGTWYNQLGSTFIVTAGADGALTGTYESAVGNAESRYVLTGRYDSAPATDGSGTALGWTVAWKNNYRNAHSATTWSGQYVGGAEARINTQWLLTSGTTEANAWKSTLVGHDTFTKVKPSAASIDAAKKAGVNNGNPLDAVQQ

In the case of `O=C1NC(=O)C2C1C=CC(C(O)c1ccc(B(O)O)cc1)N2Nc1ccc(Cl)cc1Cl` (stereo not given), the composite z-score in assay [1] was -0.0744; in [6], 1.09; in [7], 0.0074; with Torsin-1A (Homo sapiens) [8] it was -1.22; with Torsin-1A (Homo sapiens) [9], -0.147; in assay [10], -0.589. For the same compound, the composite z-score in assay [12] was 0.199. The z-score is -0.245 (inactive) in [2]; -0.661 (inactive) in assay [3]; -0.515 (inactive) in [4]; 0.763 (inactive) in assay [5]; -2.48 (inactive) in [11]; 1.8 (inactive) in [13]. Moreover, the z-score in assay [14] is 0.917 (inactive); in assay [15], -0.577 (inactive); in assay [16], 0.654 (inactive); in assay [17] it was -1.07; in assay [18], -2.66 (inactive); in assay [19], -5.04 (inactive). The same compound returned a z-score in assay [20] of -6.42.

`Cc1ccccc1C(O)C1C=CC2C(=O)N(c3ccccc3)C(=O)C2N1Nc1ccccc1` (stereo not given): the composite z-score in [1] is 0.719; in [6] it was 1.65; in assay [7], 0.182; in the assay with Torsin-1A (Homo sapiens) [8], -0.241; in the assay with Torsin-1A (Homo sapiens) [9] it was 0.191; in [10] it was 0.442. Also, the composite z-score in assay [12] was 0.271. Moreover, the z-score in [2] is -0.383 (inactive); in [3] it was -1.18 (inactive); in assay [4] it was 0.0501 (inactive); in assay [5], 0.0163 (inactive); in assay [11], -0.29 (inactive); in [13], 20.1 (active). In addition, the z-score in [14] was 3.73 (inactive); in assay [15] it was 0.214 (inactive); in [16], 1.59 (inactive); in [17] it was -0.495; in assay [18], -1.85 (inactive); in assay [19], -2.96 (inactive). The compound further gave a z-score in assay [20] of -2.44.

For the compound `CCOC(=O)C1=CC[C@@H](c2ccccc2)N(S(=O)(=O)c2ccc(C)cc2)[C@H]1c1ccccc1I`, the composite z-score in assay [1] was 0.296; in assay [6], 0.864; in assay [7] it was 0.849; with Torsin-1A (Homo sapiens) [8], -0.315; in the assay with Torsin-1A (Homo sapiens) [9], 0.507; in assay [10], 0.239. The compound further came in with a composite z-score in assay [12] of 1.24. In addition, the z-score in [2] is -2.69 (inactive); in assay [3], 0.366 (inactive); in [4], 0.566 (inactive); in assay [5] it was -0.226 (inactive); in assay [11], -0.801 (inactive); in [13] it was 1.18 (inactive). The z-score in assay [14] was 0.948 (inactive); in [15], -0.597 (inactive); in assay [16], 0.631 (inactive); in assay [17] it was -0.94; in [18] it was 0.62 (inactive); in assay [19] it was 0.205 (inactive). This compound yielded a z-score in assay [20] of 0.721.

On to `O=C(NCC(O)CO)C1N=C(c2ccc(OCCCO)cc2)N(c2ccccc2)O1` (stereo not given), for which the composite z-score is 0.41 in assay [1]; -0.214 in [6]; -0.0468 in assay [7]; 0.975 in the assay with Torsin-1A (Homo sapiens) [8]; 0.682 in the assay with Torsin-1A (Homo sapiens) [9]; 1.27 in assay [10]. In [12], this compound yielded a composite z-score of -0.316. The z-score in [2] is -1.12 (inactive); in assay [3], 2.56 (inactive); in assay [4] it was 0.456 (inactive); in [5], -0.442 (inactive); in assay [11], -0.0446 (inactive); in assay [13], 13.5 (active). Moreover, the z-score was 1.49 (inactive) in assay [14]; 0.257 (inactive) in [15]; 0.594 (inactive) in assay [16]; 0.0265 in [17]; -1.68 (inactive) in assay [18]; -1.05 (inactive) in [19]. Further, the z-score in assay [20] is -0.583.

As to `C=C(COC)C(=O)CC[C@@H](OC(C)=O)c1ccccc1OCCO`, the composite z-score in assay [1] was 0.866; in assay [6], -0.507; in assay [7], -0.0403; with Torsin-1A (Homo sapiens) [8] it was 0.135; in the assay with Torsin-1A (Homo sapiens) [9], 1.05; in assay [10] it was 2.32. In assay [12], this compound yielded a composite z-score of -0.152. Further, the z-score in assay [2] was -2.43 (inactive); in [3], -0.787 (inactive); in assay [4] it was 1.54 (inactive); in assay [5], 8.39 (active); in assay [11], 0.929 (inactive); in assay [13], 1.73 (inactive). In addition, the z-score in assay [14] is -0.91 (inactive); in assay [15], -0.0421 (inactive); in assay [16] it was -1.95 (inactive); in [17] it was 0.846; in assay [18], -1.51 (inactive); in assay [19] it was 0.146 (inactive). The z-score in assay [20] was -1.38.

Values taken from PubChem BioAssay.
